# Assay outcomes as filed in PubChem.
# Compounds with a hit are over-represented: about 1.6% of the library has one in this group of screens.
# PABP1 MLLE inh = blocks PAM2 peptide binding to the PABP1 MLLE domain; AID 588489; inhibition, % at 20 µM; GST-MLLE / FITC-PAM2 fluorescence polarization; 0.36% of 360,000 active; in the data active = inhibition above about 35%, passing the limit was not always enough;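 also: plate controls were DMSO wells with GST-MLLE for no effect and wells lacking GST-MLLE protein for full effect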
# PERK inhibitor = blocks human PERK kinase. inhibition, % at 5.6 µM. 0.17% of 220,000 active. CHO PERK-DD fusion, SEAP luminescence translation reporter. AID 1416;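 active = inhibition above the mean inhibition of all tested compounds plus 3 SD, set separately per screening campaign, cut at about 2.9% in these data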;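 also: PERK kinase domain activated by AP20187 dimerizer at 100 nM; 0% = DMSO with dimerizer and 100% = rapamycin at 8.4 µM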
# eIF4H FP inh = inhibitors of RNA binding by human eIF4H. Q15056. eIF4H fluorescence polarization binding assay. inhibition, % at 35 µM. 0.94% of 290,000 active. AID 2012;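 also: calls also rest on retests at 20 µM and on dose response follow-up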
# PABP FP inh = blocks human PABP binding to poly(A) RNA; inhibition, % at 35 µM; 1% of 290,000 active; fluorescence polarization; P11940;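 also: calls also rest on retests at 20 µM and on dose response follow-up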
# eIF4E 4G PPI = eIF4E/eIF4G interaction inhibition in translation initiation | TR-FRET eIF4E-eIF4GI(517-606) binding, 2 h | inhibition, % at 21.7 µM | 0.37% of 220,000 active;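 active = inhibition above about 30%, limit read from the data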;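 also: 0% = full FRET control wells and 100% = background wells lacking eIF4GI fragment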
# Active calls of the source: *; ? = inconclusive; nt = no result shown; + = active, no number; ! = not active in a repeat; [ ] = dose if it differs, or a comment. Unless noted, no rule for the calls is given here.
SMILES,PABP1 MLLE inh,PERK inhibitor,eIF4H FP inh,PABP FP inh,eIF4E 4G PPI
COc1ccc(N2C(=O)CC(SCCc3nc4ccccc4[nH]3)C2=O)cc1 (stereo not drawn),40*,1,-10,-10,6
CN(C)CC1CCC/C(=C/c2ccc(Cl)cc2)C1=O (stereo not drawn),-4,nt,nt,nt,nt
Cc1ccccc1NC(=S)N=Nc1c(O)n(C)c2ccc(S(=O)(=O)N3CCOCC3)cc12,30,-2,5,-2,-4
CCOC(=O)C1=C(O)/C(=C/c2ccccn2)SC1=Nc1ccc(Cl)cc1,-4,0,+,110,7
COc1ccc(C(=O)NC(=S)Nc2cccc(NC(=O)c3ccco3)c2)cc1[N+](=O)[O-],42*,0,8,66,-5
CC(=O)c1ccc(S(=O)(=O)N(C)CC(=O)Nc2ccc(C)cc2)cc1,-4,nt,nt,nt,nt
O=C(Nc1ccc(N2CCOCC2)c(S(=O)(=O)Nc2ccc(Cl)cc2)c1)c1cnccn1,40*,1,-4,3,-3
O=C(NCc1ccccc1)N1CCNCC1,4,nt,6,8,nt
CCOc1ccc(S(=O)(=O)N(CC(=O)N/N=C/c2ccc(-c3ccc([N+](=O)[O-])cc3)o2)c2ccccc2)cc1,-31,0,79*,22*,16
O=S(=O)(O)c1cc(O)c2ccc(Nc3ccccc3)cc2c1,13,nt,nt,nt,nt
O=C(COC(=O)c1ccccc1)NCC1CCCO1 (stereo not drawn),12,1,-1,8,-3
COc1ccc(CCNC(=O)c2ccc3c(=O)n(Cc4ccco4)c(=S)[nH]c3c2)cc1OC,-29,1,73*,22*,-13
N#CCCN(C(=O)c1ccco1)c1ccccc1,6,-1,-14,2,-2
O=C(Cn1cc(C(=O)COc2ccccc2)c2ccccc21)NCc1ccco1,-41,-2,36*,55,2
CSc1nnc(-c2ccco2)c(-c2ccco2)n1,26,0,97*,94*,23
O=C(NC1CCCCCC1)C(=S)N1CCOCC1,44*,2,6,-12,0
C[C@H](NS(=O)(=O)c1ccc2c(c1)OCCCO2)C(=O)N1CCN(c2ccc(F)cc2)CC1,41*,nt,nt,nt,nt
NC(=O)C1CCN(c2nc3c(S(=O)(=O)c4ccccc4)nnn3c3ccccc23)CC1,7,nt,nt,nt,nt
CC[n+]1ccc(C)c2cc(S(=O)C(F)(F)F)ccc21 (stereo not drawn),20,-1,?,73*,-7
CCN(CC)c1ccc(C=N/C(C#N)=C(\N)C#N)cc1,-91,1,?,69*,-1
O=C(COc1ccc(S(=O)(=O)NCc2ccccc2)cc1)NCc1cccnc1,1,nt,3,12,nt
COc1cc2c(cc1OC)C(c1cc(OC)c(OC)c(OC)c1)C1(O)C(=O)OCC1(O)C2 (stereo not drawn),16,nt,nt,nt,nt
CN(Cc1ccc(F)cc1)C(=O)c1sccc1-c1ccccc1,6,nt,15,50*,nt
Cc1cc(C(=O)NC2CCCCC2)c(C)o1,16,nt,nt,nt,nt
Cc1ccc(OCC(=O)Nc2ccc(C)c(F)c2)c([N+](=O)[O-])n1,4,nt,nt,nt,nt
SMILES,PABP1 MLLE inh,PERK inhibitor,eIF4H FP inh,PABP FP inh,eIF4E 4G PPI
Cc1ccccc1OCC(=O)Nc1ccc(N2CCN(C)CC2)c(Cl)c1,7,nt,-5,-11,nt
N#CCCN(Cc1cccnc1)C(=S)NCc1ccco1,30,0,14,-6,1
O=C(O)/C=C/c1cccnc1,14,0,4,13,-1
CCCC(=O)N1CCC1(C)C(=O)NS(=O)(=O)c1cc(C)ccc1F (stereo not drawn),-10,nt,nt,nt,nt
CC(=O)NCCn1c(C)cc2ccccc21,27,nt,94*,93*,-3
CCC(=O)Nc1ccc(-c2nnc(SCC(=O)Nc3nccs3)n2C)cc1,-118,0,12,53*,-3
Cn1c2ccccc2c2nnc(SCc3nnc(-c4ccccc4)o3)nc21,nt,1,-9,51*,-4
CCOc1cccc(=O)c2c(C)n(Cc3ccco3)c(C)c12,-18,0,95*,89*,-5
COc1cc(NC(=O)c2ccnc(N)c2)cc(C(=O)Nc2cccc(C(F)(F)F)c2)c1,10,nt,-13,3,-4
O=C(O)C1CC(c2cccc(Br)c2)=NO1 (stereo not drawn),-12,2,-6,7,-2
O=C(NCc1ccncc1)c1cccc(S(=O)(=O)NCc2ccccc2)c1,5,nt,13,62*,nt
O=C(Nc1nc2ccsc2c(=O)s1)c1ccco1,-6,0,64*,23,-7
O=C(NCCO)c1nc(C(=O)c2ccc(Cl)cc2)c2ccccc2n1,8,nt,nt,nt,nt
CCCCCCCCCCCCCCCC[n+]1cccc2ccccc21,-143,1,2,1,92*[fluorescence artefact?]
COc1ccc(OC)c(/C=N/NC(=O)C(=O)N2CCCCCC2)c1,-5,nt,-12,-6,nt
S=c1[nH]cc2cnccn12,70*,nt,nt,nt,nt
O=C(O)c1ccc2c3c(cccc13)C(=O)N(c1ccccc1)C2=O,0,1,81,-14,11
CC(=O)c1c(N2CCN(CCO)CC2)nc(=S)n(-c2ccccc2)c1C,0,-1,?,41,0
CCOc1ccc(C2C(C#N)=C(N)N(c3sc4c(c3C#N)CCCC4)C3=C2C(=O)CCC3)cc1 (stereo not drawn),-24,-1,?,30*,3
COc1cc(/C=N/NS(=O)(=O)c2ccc(C)cc2)ccc1OCc1ccc(C(=O)O)cc1,-48,2.9*,0,11,0
C/C(O)=C(\C#N)c1nnc2n1CCCCC2,-11,2,-1,-1,-4
COc1ccc(/C=C(/NC(=O)c2ccccc2)C(=O)N/N=C/c2ccncc2)c(OC)c1,-11,0,+,70,5
CS(=O)(=O)N1N=C(c2ccco2)CC1c1ccco1 (stereo not drawn),-32,nt,78*,37*,nt
O=C1C2C3C=CC(C3)C2C(=O)N1c1cccc2cccnc12 (stereo not drawn),6,0,9,2,4
NC(=O)CC(NC(=O)Cc1ccc(Cl)cc1)c1ccc(NCCCN2CCCC2=O)c([N+](=O)[O-])c1 (stereo not drawn),-7,nt,69*,28,nt
SMILES,PABP1 MLLE inh,PERK inhibitor,eIF4H FP inh,PABP FP inh,eIF4E 4G PPI
CSCC(C)N1CCC(n2nccc2NC(=O)CCOc2ccccc2)CC1 (stereo not drawn),13,nt,77,17*,nt
CCCc1nnc(NC(=O)CNc2ccc(F)cc2)s1,1,3.1*,14,2,-14
COc1ccccc1-n1c(=S)[nH]c2c(sc(=S)n2-c2ccccc2)c1=O,27,1,2,2,-1
COc1cc(NC(=O)c2cnc(N)s2)cc(C(=O)Nc2cccc(C(F)(F)F)c2)c1,-8,nt,-13,3,31*
CC(C)OC(=O)[C@H]1[C@H](c2ccc(Cl)cc2)[C@@](C#N)(C(N)=O)[C@@H]2C=CC(C(N)=O)=CN21,2,1,53*,64*,4
Nc1cc(-c2ccc(Br)cc2)nn1Cc1ccccc1,23,2,-3,-5,-1
COC(=O)CCCC1=CC2=C(c3ccccc3)C(=O)C(C)(OC(=O)C3CCCC3)C(=O)C2=CN1CC1CC1 (stereo not drawn),26,nt,7,-2,89*
CCCOc1ccc(C(=O)NCC(c2cccs2)N(C)C)cc1 (stereo not drawn),11,-1,-9,-15,-2
